How the values were obtained:
Assay in all cases: PBM binding z-score (relative to random genomic background probes); higher = stronger binding; sequences stand for … in GC…GCGATTGACAGCGTAGAATGAAGG
[1] = tested on: RARb homodimer (NR concentration 270 nM)
Procedure, shortened: (§1)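 Custom Agilent 4×180K protein-binding microarrays carried double-stranded probes, each with a 34-nt variable region. These regions held direct-repeat seeds, single-nucleotide variants, half-site ablations and random human genomic background sequences. Ligand-free nuclear receptor dimers were incubated on the arrays for 1 h, antibodies against each partner (one per run) detected binding, and scanned fluorescence was regression-normalized. Binding z-scores take the random background probes as reference.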

[2] = tested on: RARg:RXRa (NR concentration 270 nM, RXRa partner concentration 90 nM)
Procedure, shortened: as §1

[3] = tested on: RARg homodimer (NR concentration 270 nM)
Procedure, shortened: as §1

[4] = tested on: RXRa DBDmut IVT, anti-RXR (DBD mutation: RXRa K156A/R161A, NR concentration 90 nM)
Procedure, shortened: as §1

[5] = tested on: THRa:RXRa (NR concentration 90 nM, RXRa partner concentration 90 nM)
Procedure, shortened: as §1

[6] = tested on: THRa homodimer (NR concentration 90 nM)
Procedure, shortened: as §1

[7] = tested on: VDR homodimer (NR concentration 270 nM)
Procedure, shortened: as §1

[8] = tested on: RXRa homodimer (NR concentration 180 nM)
Procedure, shortened: as §1

[9] = tested on: VDR:RXRa (NR concentration 270 nM, RXRa partner concentration 90 nM)
Procedure, shortened: as §1

Sequence | PBM binding z-score [1] | PBM binding z-score [2] | PBM binding z-score [3] | PBM binding z-score [4] | PBM binding z-score [5] | PBM binding z-score [6] | PBM binding z-score [7] | PBM binding z-score [8] | PBM binding z-score [9]
ACTCGGAGGACAAATGTCAGAGCTACGCCAGTGA | 0.623 | 1.08 | 1.68 | 0.614 | 0.512 | -0.331 | -0.508 |  | 
CCTACGGGGCCAAAGGTCATTGATTCCAATGCTC | 4.5 | 6.59 | 5.24 | 1.86 | 3.78 | 0.564 | 2.99 |  | 
TCTAGTTGGTCGCGGAGGTCACACACGACGGGTA | 3.92 | 3.94 | 3.62 | 0.932 | 3.45 | 2.74 | 2.63 |  | 
CCTTACGGGTCACGGGGTTATAGCACGACGAGCG | 3.7 | 6.74 | 5.54 | 1.77 | 4 | 0.91 | 2.44 |  | 
CAAACTAGGTCACAGAGGTTAAAGTCCGTGCGTA | 4.34 | 5.36 | 5.64 | 2.38 | 4.12 | 2.1 | 3.13 |  | 
CCTACTGGGCGACGAAAGGTCATTGATTCAGTGA | 4.11 | 4.14 | 3.31 | 0.216 | 3.13 | 0.124 | 1.38 |  | 
CCTACTGGGCCATACAGAGGTCATTGATCATATG | 3.98 | 4.45 | 3.22 | 0.759 | 3.15 | 1.47 | 4.19 |  | 
ATATGTAGGTTAGCGTCATTCAGAAAGTAGGGAA | 0.285 | 0.435 | 0.62 | -0.0875 | 0.15 | -0.253 | 0.0488 |  | 
GCTGCTAGGTTAACTGATGGTCAGCTAAAGCTCG | 0.815 | 1.6 | 0.672 | 0.235 | 0.689 | -0.683 | -0.649 |  | 
CCGACTGGGGCAAAGGTCACCATACTCAGTACGA | 4.81 | 7 | 6.32 | 0.548 | 3.62 | 1.04 | 1.55 |  | 
ATATGTAGGTTACGTCCGGGTCATTCAGGCTATG | 3.02 | 4.03 | 2.34 | 1.06 | 4.01 | 2.88 | 2.91 |  | 
GCTGCTAGGTCAACTGATGGTCAGCTAAAGCTCG | 3.57 | 5.2 | 5.18 | 1.44 | 2.99 | 0.814 | 0.0317 |  | 
CGTCCAAGGTCAATGCTAGGCCAGTGAAAGCATT | 3.99 | 6.23 | 6.11 | 3.55 | 3.96 | 2.15 | 2.49 |  | 
CAAACTAGGTCACGAAAGGGCAAAGTCGAATGAC | 4.43 | 5.81 | 6.33 | 1.77 | 4.54 | 1.42 | 1.35 |  | 
ACTAGTTGGTCAGCTGAGGTAACACACAATTCGG | 1.07 | 0.611 | 0.949 | 0.36 | 3.97 | 1.99 | 0.0871 |  | 
CCGACTGGGGCAAAGGTTACCATGCTCAGTACGA | 2.01 | 3.66 | 1.55 | -0.0654 | 1.74 | -0.38 | -0.359 |  | 

Sequence | PBM binding z-score [1] | PBM binding z-score [2] | PBM binding z-score [3] | PBM binding z-score [4] | PBM binding z-score [5] | PBM binding z-score [6] | PBM binding z-score [7] | PBM binding z-score [8] | PBM binding z-score [9]
TTACCAAGGTGAAAGGTCATTGATGCACGCCTTG | 4.75 | 6.91 | 5.06 | 1.85 | 4.42 | 1.64 | 3.32 |  | 
TCTAGTTGGTCATGGAGGTCACACACGACGGGTA | 4.43 | 4.86 | 5.01 | 1.01 | 3.61 | 2.8 | 3.38 |  | 
CCTAGCAGGCGAGGGTCACTCAAGCATTTCGCTT | 2.36 | 2.77 | 1.69 | 0.212 | 1.79 | -0.42 | 0.128 |  | 
CGAACTAGGTCACCAGAACAGTGAAGAGGTTGGA | 3.14 | 4.44 | 5.22 | 1.11 | 2.87 | 0.853 | 0.565 |  | 
TAGCCTAGGTCATGCGGGCCAGTATAGTGTCGGC | 2.89 | 3.98 | 4.4 | 0.813 | 3.02 | 0.858 | 0.814 |  | 
TTACCAAGGTGAAAGGTCGGTGATGCACGCCTTG | 2.16 | 3.18 | 1.51 | -0.134 | 2.66 | 0.427 | -0.0558 |  | 
CAAACTAGGTCACAGAGGGCAAAGTCCGTGCGTA | 4.14 | 5.05 | 5.61 | 2.45 | 3.87 | 1.55 | 4.18 |  | 
ATCTAAAGGTCGAAGGTGAGTATACCCACCCGAA | 2.54 | 4.32 | 3.66 | 1.74 | 2.21 | 0.159 | 0.755 |  | 
CGGCCAAGGTCAAAGGTCAGTGAAGAGATGACGG | 5.37 | 9.05 | 8.47 | 3.57 | 4.99 | 2.52 | 3.31 |  | 
TCTAGCTGGTCAAAGGTCACACACTCGAAATGCG | 5.13 | 7.3 | 6.69 | 1.15 | 3.88 | 1.36 | 1.86 |  | 
CAAACTAGGTCACAGAGGTCAAACTCCGTGCGTA | 5.75 | 7.7 | 7.96 | 3.78 | 4.66 | 3.37 | 7.66 |  | 
GATACAGGGTCAATGCCAGAGTACGCGTATTGAT | 3.11 | 4.62 | 4.35 | 2.89 | 2.87 | 0.742 | 2.31 |  | 
CCTAGTTGGTCAGGAGGCCACACACCGGATATGA | 1.51 | 0.776 | 1.23 | -0.19 | 0.326 | 0.708 | 0.435 |  | 
TAGCCAAGGTCATTCAGGGGCCAGTATAGAAAGC | 4.08 |  | 6.27 | 4.05 | 4.08 | 1.75 | 3.99 | 5.47 | 5.28
CGAACTAAGTCATCCAGGACAGTGAATACATTGA | 0.33 |  | 0.549 | 0.248 | 1.55 | 1.1 | 0.0279 | 0.264 | 0.524

— the supplement of paper PMC6555819
